Experimental data taken from ChEMBL document CHEMBL1157539, “Thousands of chemical starting points for antimalarial lead identification” (Nature, 2010).

Test system: Plasmodium falciparum
Assay: GSK_TCMDC: Inhibition of Plasmodium falciparum 3D7 in whole red blood cells, using parasite LDH activity as an index of growth. Test compounds present at 2uM
Assay type: functional

**Q.** How did the Inhibition turn out when `Oc1cc(Nc2ccnc3cc(-c4cccc(CN5CCOCC5)c4)ccc23)c(F)cc1Cl` was run?
**A.** The Inhibition was 100%.

**Q.** For `CCCCCCOc1ccc(C(=O)N(Cc2ccccc2)c2c(-c3ccccc3)nc3cc(C)ccn23)cc1`, which Inhibition is on record?
**A.** The Inhibition was 95%.

**Q.** With `CC(C)(C)SCC(O)Cn1c2ccc(Br)cc2c2cc(Br)ccc21` (stereo not given) as the compound, how does the Inhibition read?
**A.** Its Inhibition is 87%.

**Q.** With `CN1CCN(c2ccc(CNc3ccc4ncc(-c5cccc(OC(F)(F)F)c5)n4n3)cc2)CC1` as the compound, how does the Inhibition read?
**A.** Its Inhibition is 89%.

**Q.** Which Inhibition does the source give for `N#Cc1ccc(CN2CCC(Oc3ccc(NC(=O)c4ccco4)cc3Cl)C2)cc1.O=C(O)C(F)(F)F` (stereo not given) here?
**A.** The Inhibition was 95%.

**Q.** How did the Inhibition turn out when `COc1ccc(/C=C/C(=O)N2CCc3cc4nccc(N5CCN6CCC[C@H]6C5)c4cc32)cc1` was run?
**A.** Its Inhibition is 100%.

**Q.** How did the Inhibition turn out when `O=C(Nc1ccc(C(F)(F)F)cc1)c1cccc(S(=O)(=O)NC2CCN(CC3CCCCC3)CC2)c1.O=C(O)C(F)(F)F` was run?
**A.** The Inhibition was 99%.

**Q.** `Cc1cccc2nc(-c3cccc(-c4cccc(NC(=O)c5cnccc5C(F)(F)F)c4)c3)[nH]c12` was tested. Which Inhibition did it give?
**A.** Its Inhibition is 98%.

**Q.** For `C[C@H](Cc1ccc(OCCCCCCCOc2ccc(C[C@@H](C)NC[C@H](O)c3cccc(Cl)c3)cc2)cc1)NC[C@H](O)c1cccc(Cl)c1.Cl`, which Inhibition is on record?
**A.** The Inhibition was 99%.

**Q.** Which Inhibition does the source give for `CC(C)c1cccc(OCC2CCN(c3ncc(C(=O)Nc4ccccc4)cc3Cl)CC2)c1` here?
**A.** The Inhibition was 89%.

**Q.** `N[C@@H](Cc1cc(I)c(Oc2ccc(O)c(C(=O)O)c2)c(I)c1)C(=O)O` was tested. Which Inhibition did it give?
**A.** The Inhibition was 97%.

**Q.** Which Inhibition does the source give for `CC1(C)CCCN(C(=O)c2cccc(-n3nc(-c4ccc(Cl)cc4)cc3N)c2)C1` here?
**A.** Its Inhibition is 100%.

**Q.** For `CCCc1ccccc1Nc1nc(C)cc(N(CC)CCCN2CCCCC2)n1.O=C(O)C(F)(F)F`, which Inhibition is on record?
**A.** Its Inhibition is 98%.

**Q.** Which Inhibition does the source give for `CCc1cn(CC(=O)N(CCOc2ccc(-c3ccc(C(F)(F)F)cc3)cc2)CCN(CC)CC)c(SCc2ccc(F)cc2)nc1=O` here?
**A.** The Inhibition was 95%.

**Q.** `O=C1NC(c2ccc(N3CCCCCC3)cc2)Nc2ccccc21` (stereo not given) was tested. Which Inhibition did it give?
**A.** Its Inhibition is 96%.

**Q.** How did the Inhibition turn out when `Cc1cc(C)c(O)c(-c2cc(C(=O)Nc3ccc(S(=O)(=O)N4CC(C)OC(C)C4)cc3)[nH]n2)c1` (stereo not given) was run?
**A.** Its Inhibition is 95%.

**Q.** With `Cl.NC(=O)Nc1ccc2cn[nH]c2c1` as the compound, how does the Inhibition read?
**A.** Its Inhibition is 97%.

**Q.** How did the Inhibition turn out when `Cc1cc(-c2nc3ccc(C(=O)NCc4ccccc4)cc3n2C2CCN(C(=O)c3ccc(-c4ccccc4)cc3)CC2)ccn1` was run?
**A.** Its Inhibition is 95%.

**Q.** With `CC(C)c1ncc(-c2ccncc2)c(C2CCC(CNC(=O)c3ccncc3)CC2)n1` (stereo not given) as the compound, how does the Inhibition read?
**A.** Its Inhibition is 85%.

**Q.** `CNC(=O)c1cc(F)c(F)cc1Nc1nc(Nc2cccc(CS(C)(=O)=O)c2)ncc1Cl.O=CO` was tested. Which Inhibition did it give?
**A.** The Inhibition was 91%.

**Q.** Which Inhibition does the source give for `Cc1cc(=NN=Cc2cccc(Cl)c2)c2ccccc2[nH]1` here?
**A.** The Inhibition was 100%.

**Q.** With `COc1ccc(NS(=O)(=O)c2ccc(C(=O)Nc3ccc(OC(F)(F)F)cc3)cc2)cc1N1CCN(CC2CC2)CC1.O=C(O)C(F)(F)F` as the compound, how does the Inhibition read?
**A.** Its Inhibition is 89%.

**Q.** `Cc1ccccc1Nc1nc(NCCCO)c2ccccc2n1.Cl` was tested. Which Inhibition did it give?
**A.** The Inhibition was 83%.

**Q.** How did the Inhibition turn out when `O=C(Nc1cccc(OC2CCN(Cc3ccc(F)cc3)CC2)c1)c1ccc(C(F)(F)F)cc1.O=C(O)C(F)(F)F` was run?
**A.** The Inhibition was 94%.

**Q.** How did the Inhibition turn out when `C[C@@H]1CC[C@H](NC(=O)[C@H](CC2CCCC2)NC(=O)N2CCNCC2)C(=O)CN1S(=O)(=O)c1ccccn1.O=C(O)C(F)(F)F` was run?
**A.** The Inhibition was 84%.

**Q.** `CCOC(=O)c1ccc(NC(=O)N[C@@H](Cc2ccc(O)cc2)C(=O)NC2CCN(Cc3ccc4c(c3)OCO4)CC2)cc1.O=C(O)C(F)(F)F` was tested. Which Inhibition did it give?
**A.** The Inhibition was 86%.

**Q.** With `CC(C)(CNC(=O)[C@@H]1CCCN(Cc2ccc(Cl)cc2)C1)c1nc(-c2ccc(Cl)c(O)c2)c(-c2ccncc2)[nH]1.Cl` as the compound, how does the Inhibition read?
**A.** Its Inhibition is 97%.

**Q.** With `CN(C)Cc1cccc(-c2ccc(NC(=O)c3ccc4c(=O)n(CCN5CCCCC5)cnc4c3)cc2)c1` as the compound, how does the Inhibition read?
**A.** Its Inhibition is 100%.

**Q.** With `COCC(C)n1c(SCC(=O)Nc2cc(C(F)(F)F)ccc2Cl)nc2ccccc2c1=O` (stereo not given) as the compound, how does the Inhibition read?
**A.** Its Inhibition is 97%.

**Q.** For `CCc1ccc(C2CCN(CCCCNC(=O)c3ccc(NC(=O)c4ccc(Cl)cc4)cc3)CC2)c(OCCO)c1`, which Inhibition is on record?
**A.** Its Inhibition is 98%.

**Q.** For `CN(C)C=Nc1ccc(OCCCCCCOc2ccc(N=CN(C)C)cc2)cc1.Cc1ccc(S(=O)(=O)O)cc1`, which Inhibition is on record?
**A.** Its Inhibition is 100%.

**Q.** `Fc1cccc(C=NN=c2cc[nH]c3ccc(C(F)(F)F)cc23)c1` was tested. Which Inhibition did it give?
**A.** Its Inhibition is 100%.

**Q.** `COc1ccc2nccc(N3CCC(CCNCc4ccc5c(n4)NC(=O)CS5)CC3)c2n1.Cl` was tested. Which Inhibition did it give?
**A.** Its Inhibition is 100%.

**Q.** For `c1ccc(CCNc2ncnc3c2[nH]c2ccccc23)cc1`, which Inhibition is on record?
**A.** Its Inhibition is 95%.

**Q.** How did the Inhibition turn out when `CCc1ccc(CN2CCCCC(NC(=O)c3cc(-c4ccccc4F)cs3)C2)cc1.O=C(O)C(F)(F)F` (stereo not given) was run?
**A.** Its Inhibition is 87%.

**Q.** `O=C(/C=C/c1ccc(C(F)(F)F)cc1)NCCCCCN1CCN(C(=O)Nc2ccc(F)c(Cl)c2)CC1` was tested. Which Inhibition did it give?
**A.** Its Inhibition is 89%.

**Q.** For `Cc1cccc(-c2cccc(CNc3nc(NCCc4ccc(O)cc4)nc(N4CCNCC4)n3)c2)c1.O=C(O)C(F)(F)F`, which Inhibition is on record?
**A.** The Inhibition was 84%.

**Q.** How did the Inhibition turn out when `COc1ccc(Cl)cc1NC(=O)CN(C)C(=O)c1cnn(-c2ccccc2)n1` was run?
**A.** Its Inhibition is 100%.

**Q.** With `COc1ccccc1CCNc1ncc(F)c(N[C@@H](Cc2ccccc2)C(=O)NCCc2ccccc2)n1.O=C(O)C(F)(F)F` as the compound, how does the Inhibition read?
**A.** The Inhibition was 90%.

**Q.** Which Inhibition does the source give for `COc1ccc(-c2ccc(NC(=O)c3ccc(Cl)cc3)cc2)cc1CN1CCC(O)CC1.O=C(O)C(F)(F)F` here?
**A.** The Inhibition was 89%.
